32 compounds from the supplement of paper PMC9337992 can be followed below.

± gives the standard deviation of the averaged measurements.

This test has as its system MDAMB231. Description: cell proliferation (confluence) relative to DMSO control; higher = less growth inhibition. Particulars: 5 uM; 6 d. The procedure: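 Epigenetic chemical probe screen: 15 TNBC cell lines, 500 cells per well in 384-well plates, treated with 5 uM of each of 36 SGC probes for 6 d. Confluency was imaged by IncuCyte ZOOM and normalised to DMSO control wells. Four replicate wells per compound.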
With `CCCc1cc(C)[nH]c(=O)c1CNC(=O)c1cc(-c2ccc(N3CCN(C(C)C)CC3)nc2)cc2c1cnn2C(C)C`, the cell proliferation came to 57.1 ± 6.4%.

In turn, `CCCc1cc(C)[nH]c(=O)c1CNC(=O)c1cc(-c2ccnc(N3CCN(C)CC3)c2)cc2c1cnn2C(C)C` yielded a cell proliferation of 99.683 ± 0.051%.

With `O=C(NC[C@H](O)CN1CCc2ccccc2C1)c1ccnc(NC2CCC2)c1`, the cell proliferation was determined as 45 ± 5.1%.

For the compound `CCCc1cc(C)n(C)c(=O)c1CN(C)C(=O)c1cc(-c2ccc(N3CCN(C(C)C)CC3)nc2)cc2c1cnn2C(C)C`, the cell proliferation came to 99.29 ± 0.32%.

As for `CCCOc1ccn2c(C(C)=O)cc(-c3ccccc3S(C)(=O)=O)c2c1`, the cell proliferation was found to be 96.7 ± 2.7%.

Take `O=C(c1ccc(C(=O)N2CCC(N3CCCC3)CC2)c(Nc2ccccc2)c1)N1CCC(N2CCCC2)CC1`: the cell proliferation worked out at 99.13 ± 0.17%.

Regarding `CCn1cc(-c2cccc(C(F)(F)F)c2)c2sc(C(=N)NC3CCS(=O)(=O)CC3)cc2c1=O`, the cell proliferation was 89.7 ± 4%.

The compound `CC[C@H](C)n1cc(C)c2c(C(=O)NCc3c(C)cc(C)[nH]c3=O)cc(-c3ccc(N4CCNCC4)nc3)cc21` had a cell proliferation of 98.5 ± 1.6%.

With `COc1cc(C#N)ccc1S(=O)(=O)Nc1ccc2c(c1)cc(C)c(=O)n2C`, the cell proliferation was determined as 95.9 ± 4.5%.

In the case of `COc1ccccc1C(=O)Nc1cc2c(cc1N1CCCC1)n(C)c(=O)n2C`, the cell proliferation is 91.8 ± 5.7%.

On to `Cc1cc(=O)n(C)c2cc(N3C(=O)CC[C@H](NS(=O)(=O)CC(C)C)[C@H]3c3ccc(Cl)cc3)ccc12`, for which the cell proliferation amounted to 95.9 ± 3.5%.

`Cc1nnc2c3ccccc3c(N[C@@H](C)[C@H](c3ccccc3)N(C)C)nn12` [L-moses]: the cell proliferation was 88.6 ± 8.2%.

As for `CCC(=O)N1CCOc2c(cc(-c3ccc(OC)c(OC)c3)cc2OC[C@H]2CCCN(C)C2)C1`, the cell proliferation worked out at 79.2 ± 5.1%.

`CC(C)Oc1ccc(-c2c[nH]cc2CN(C)CCO)cc1` came in with a cell proliferation of 86.1 ± 7.1%.

The compound `CCOC(=O)CCNc1cc(N2CCc3ccccc3CC2)nc(-c2cccnc2)n1` yielded a cell proliferation of 98.88 ± 0.33%.

Compound `COc1cc2c(NC3CCN(C(C)C)CC3)nc(C3CCCCC3)nc2cc1OCCCN1CCCC1` yielded a cell proliferation of 99.05 ± 0.52%.

In the case of `CC(C)Oc1ccc(-c2c[nH]cc2CN(C)CCN)cc1`, the cell proliferation stood at 46.8 ± 5.9%.

On to `CN(C)[C@H]1CN(C2CCc3cccc(F)c32)C[C@@H]1c1ccc(N2CCN(S(C)(=O)=O)CC2)cc1` (some centres not stated), for which the cell proliferation is 99.19 ± 0.27%.

Compound `COc1c(C)cc(NC(=O)c2nn(Cc3ccc(F)cc3)c3c2CN(C(=O)c2ccc[nH]2)C[C@]3(C)C(N)=O)cc1C` gave a cell proliferation of 95.7 ± 2.2%.

`O=C([C@@H](Cc1cccc(C(F)(F)F)c1)NS(=O)(=O)c1cc(F)c2c(c1)CCNC2)N1CCCC1`: the cell proliferation was 87 ± 14%.

On to `CC(C)N(CCCNC(=O)Nc1ccc(C(C)(C)C)cc1)C[C@H]1O[C@@H](n2cc(Br)c3c(N)ncnc32)[C@H](O)[C@@H]1O`, for which the cell proliferation is 99.63 ± 0.16%.

In the case of `CCN(C(=O)CO)[C@H]1CN(/C(=N\C#N)Nc2cccc(OC(F)F)c2)N=C1c1ccc(Cl)c(Cl)c1`, the cell proliferation was 98.31 ± 0.72%.

Compound `O=C(/C=C/N1C[C@H]2C[C@@H]1CN2c1ccccn1)c1ccccc1O` returned a cell proliferation of 99.17 ± 0.39%.

As for `CNCCN1CCC(OCc2ccccc2)CC1`, the cell proliferation turned out to be 82 ± 5.4%.

In turn, `O=C(NCC(=O)N1CCCC1)Nc1ccc2cnccc2c1` showed a cell proliferation of 81.5 ± 7.2%.

Regarding `COc1ccccc1S(=O)(=O)Nc1ccc2c(c1)CN(C)C(=O)N2`, the cell proliferation is 67.9 ± 8.3%.

In turn, `COc1cc2c(cc1OCCCN1CCCC1)N=C(N)C21CCC1` gave a cell proliferation of 96 ± 1.6%.

Take `Cn1cc(CCn2cnc(-c3cnn(C)c3)c2-c2ccc(C#N)cc2)cn1`: the cell proliferation stood at 96.4 ± 3.1%.

Turning to `COc1cc(-c2cn(C)c(=O)c3cnccc23)c(OC)cc1CN(C)C`, the cell proliferation was determined as 96.6 ± 1.5%.

Take `CCOC(=O)CCNc1cc(N2CCc3ccccc3CC2)nc(-c2ccccn2)n1`: the cell proliferation worked out at 31.7 ± 7.8%.

As to `COc1ccc(CCc2nc3cc(-c4c(C)noc4C)ccc3n2C[C@H](C)N2CCOCC2)cc1Cl`, the cell proliferation was found to be 90.9 ± 1.5%.

Regarding `Clc1cc2c(NC3CCCC3)nnc(-c3ccncc3)c2cc1Cl`, the cell proliferation turned out to be 98.72 ± 0.35%.
